Assay results: PubChem BioAssay AID1159580 (chemical genetic matrix, 2015)
Several values for one entry are separate records, joined by “and”; a condition that tells them apart may be missing. Equal values may be shown once. In all, about 5,500 compounds went through this assay and about 2,000 (36%) were called active. Another 18% or so got no clear call; they are omitted. No stated cut-off is given here; in the data, active means normalized growth mostly below about 0.91 (no sharp cut-off); inconclusive means no clear call, values can overlap the other calls; inactive means mostly above about 0.92. This is one part of the list.

Assay: chemical genetic growth profiling, strain panel (AID 1159580);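 further: tested at 20 µM; growth read once vehicle control cultures reached saturation at 30 °C; 1 = growth at the plate median or of vehicle wells; lower values mean less growth of the strain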
Conditions: S. cerevisiae deletion strains, growth OD

Measured: normalized growth

CCOC(=O)[C@H](CCc1ccccc1)N[C@@H](C)C(=O)N1Cc2ccccc2C[C@H]1C(=O)O
inactive: locus YAL021C, strain ccr4, hits give low values 0.993 | locus YAL026C, strain drs2, hits give low values 0.981 | locus YAL030W, strain snc1, hits give low values 1 | locus YBL061C, strain skt5, hits give low values 0.99 | locus YBR009C, strain hhf1, hits give low values 1.02 | locus YBR021W, strain FUR4, hits give low values 1.01 | locus YBR023C, strain chs3, hits give low values 0.984 | locus YBR171W, strain sec66, hits give low values 0.997 | locus YBR229C, strain ROT2, hits give low values 1 | locus YBR231C, strain swc5, hits give low values 1 | locus YBR279W, strain paf1, hits give low values 0.98 | locus YCL011C, strain gbp2, hits give low values 0.998 | locus YCL016C, strain dcc1, hits give low values 0.963 | locus YCL029C, strain bik1, hits give low values 1.01 | locus YCL061C, strain MRC1, hits give low values 1.01 | locus YCL069W, strain vba3, hits give low values 0.986 | locus YCR088W, strain abp1, hits give low values 1 | locus YDL005C, strain med2, hits give low values 1.01 | locus YDL035C, strain GPR1, hits give low values 1.02 | locus YDL040C, strain nat1, hits give low values 1 | locus YDL074C, strain BRE1, hits give low values 0.996 | locus YDL101C, strain DUN1, hits give low values 1.01 | locus YDL134C, strain PPH21, hits give low values 1 | locus YDL185W, strain tfp1, hits give low values 1.01 | locus YDL192W, strain arf1, hits give low values 1.01 | locus YDR001C, strain nth1, hits give low values 1 | locus YDR069C, strain doa4, hits give low values 1 | locus YDR101C, strain arx1, hits give low values 0.999 | locus YDR137W, strain rgp1, hits give low values 0.983 | locus YDR159W, strain sac3, hits give low values 0.964 | locus YDR162C, strain NBP2, hits give low values 1.01 | locus YDR195W, strain ref2 0.965 | locus YDR297W, strain sur2, hits give low values 1.01 | locus YDR318W, strain mcm21, hits give low values 1.01 | locus YDR334W, strain swr1, hits give low values 1.02 | locus YDR335W, strain msn5, hits give low values 0.984 | locus YDR388W, hits give low values 1.01 | locus YDR392W, strain spt3, hits give low values 0.931 | locus YDR502C, strain sam2, hits give low values 1.03 | locus YEL003W, strain gim4, hits give low values 1.02 | locus YEL037C, strain rad23, hits give low values 1.01 | locus YEL061C, strain CIN8 (second series), hits give low values 1.03 | locus YEL061C, strain CIN8, hits give low values 1.01 | locus YER015W, strain faa2, hits give low values 1.01 | locus YER016W, strain bim1, hits give low values 1.02 | locus YER110C, hits give low values 1.01 | locus YER111C, strain swi4, hits give low values 0.989 | locus YER155C, strain BEM2 (second series), hits give low values 1.06 | locus YER155C, strain BEM2, hits give low values 0.995 | locus YER167W, strain BCK2, hits give low values 1.01 | locus YFR010W, strain ubp6, hits give low values 0.998 | locus YGL078C, strain dbp3, hits give low values 1.01 | locus YGL086W, strain mad1, hits give low values 1 | locus YGL167C, strain pmr1, hits give low values 1 | locus YGL173C, strain kem1, hits give low values 0.993 | locus YGL227W, strain vid30, hits give low values 0.986 | locus YGL240W, strain doc1, hits give low values 1.02 | locus YGL248W, strain PDE1, hits give low values 1 | locus YGL253W, strain hxk2, hits give low values 0.926 | locus YGR078C, strain PAC10, hits give low values 1 | locus YGR135W, strain pre9, hits give low values 1.03 | locus YGR229C, strain SMI1, hits give low values 1.02 | locus YGR252W, strain gcn5, hits give low values 0.999 | locus YHR013C, strain ard1, hits give low values 0.953 | locus YHR027C, strain rpn1, hits give low values 1.01 | locus YHR030C, strain SLT2, hits give low values 1.01 and 0.988 | locus YHR079C, strain IRE1 (second series), hits give low values 1.01 | locus YHR079C, strain IRE1, hits give low values 0.976 | locus YHR094C, strain hxt1, hits give low values 1 | locus YHR129C, strain ARP1, hits give low values 1 | locus YHR142W, strain chs7, hits give low values 0.935 | locus YHR200W, strain rpn10, hits give low values 1.01 | locus YIL066C, strain RNR3, hits give low values 1.01 | locus YIL073C, strain SPO22, hits give low values 1.08 | locus YIL125W, strain kgd1, hits give low values 1 | locus YIR030C, strain dcg1, hits give low values 1.01 | locus YJL092W, strain hpr5, hits give low values 1.01 | locus YJL095W, strain BCK1 (second series), hits give low values 1.01 | locus YJL095W, strain BCK1, hits give low values 0.988 and 0.991 | locus YJL115W, strain asf1, hits give low values 1.01 | locus YJL129C, strain trk1, hits give low values 0.983 | locus YJL134W, strain LCB3, hits give low values 1.01 | locus YJL154C, strain vps35, hits give low values 1.02 | locus YJL164C, strain tpk1, hits give low values 1 | locus YJL166W, strain qcr8, hits give low values 1.03 | locus YJL168C, strain set2, hits give low values 1.01 | locus YJL187C, strain SWE1 (second series), hits give low values 1 | locus YJL187C, strain SWE1, hits give low values 1.01
